These results are taken from PubChem BioAssay AID1851 (National Center for Advancing Translational Sciences (NCATS), 2009).

The whole screen tested about 16,000 compounds, of which about 5,100 (32%) were called active. Roughly 25% stayed inconclusive and do not appear here. Some of the results follow. Values without a mark were called inactive. Calls come from the whole dose curve; as a rule, active = well fitted curve in the direction sought with a large enough effect; inconclusive = small, poorly fitted or top-dose-only effect, or effect the other way; inactive = no such curve, though single readings can be large or run the other way.
% is set by controls: 0 for no effect and ±100 for the full control effect.

Chain of Cytochrome P450 3A4 (Homo sapiens) (P08684 whole entry, looked up): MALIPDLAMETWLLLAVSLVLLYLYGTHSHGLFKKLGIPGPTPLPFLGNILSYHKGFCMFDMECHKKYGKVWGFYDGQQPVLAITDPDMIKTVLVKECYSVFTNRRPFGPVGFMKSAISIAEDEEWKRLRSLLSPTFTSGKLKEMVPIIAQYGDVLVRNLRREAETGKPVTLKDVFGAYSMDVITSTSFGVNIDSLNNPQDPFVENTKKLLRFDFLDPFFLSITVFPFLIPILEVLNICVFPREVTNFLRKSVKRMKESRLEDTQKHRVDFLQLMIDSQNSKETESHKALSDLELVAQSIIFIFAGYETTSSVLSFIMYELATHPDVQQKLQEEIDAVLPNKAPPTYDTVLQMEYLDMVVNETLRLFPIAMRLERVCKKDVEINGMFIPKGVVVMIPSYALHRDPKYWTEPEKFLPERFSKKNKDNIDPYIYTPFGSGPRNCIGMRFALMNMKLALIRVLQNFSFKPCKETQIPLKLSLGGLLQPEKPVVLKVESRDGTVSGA

The assay concerns the target Cytochrome P450 3A4 (Homo sapiens) (UniProt P08684). As to the kind of experiment: Cytochrome panel assay with activity outcomes. To be noted: recombinant CYP, pro-luciferin dealkylation, luminescence, p450-cyp3a4; series mostly up to 57.1 µM.
One may read the AC50 as the concentration at which the activity in the assay is half-maximal. As for `C[C@H](Oc1ccccc1)C(=O)N[C@@H]1C(=O)N2[C@@H]1SC(C)(C)[C@@H]2C(=O)O`, the AC50 result was “inactive”.

For `CN(C)c1ccc(-c2cc(NCc3ccccc3)ncn2)cc1`, the half-maximal activity concentration (AC50) is 15.8 µM (active).

For `Cc1nc(SCC(=O)Nc2ccc3c(c2)OCCO3)c2oc3ccccc3c2n1`, the concentration at half-maximal activity (AC50) is 7.94 µM (active).

For the compound `O=C(O)c1cccc(OCCO)c1`, the activity, negative = inhibition was -12.1% [at 11.4 µM].

As to `COc1ccccc1-c1nc(NCc2cnc(C)cn2)c2ccccc2n1`, the concentration at half-maximal activity (AC50) was 15.8 µM (active).

Regarding `CSC1=N/C(=C\c2ccc(Br)o2)C(=O)S1`, the activity, negative = inhibition is -3.65% [at 11.4 µM].

With `COc1cc(CC(=O)OC2CCOC2=O)cc(OC)c1OC` (stereo unspecified), the AC50 entry is “inactive”.

Consider `CC(C)(C)N(NC(=O)Nc1ccccc1)C(=O)c1ccccc1Cl`, for which the concentration at half-maximal activity (AC50) was 14.1 µM (active).

For the compound `N#Cc1cccc(NC(=O)N2CC[C@@]3(CCCN(C(=O)c4ccncc4)C3)C2)c1`, the AC50 is 15.8 µM (active).

Turning to `CN(C)Cc1ccccc1-c1cc(NC2CC2)ncn1`, the AC50 was 25.1 µM (active).

As to `S=C(NCc1ccco1)N1CCN(C(c2ccccc2)c2ccccc2)CC1`, the AC50 is 12.6 µM (active).

For `Cc1ccc(SCC(=O)Nc2cccc(NC(=O)c3ccco3)c2)cc1`, the half-maximal activity concentration (AC50) was 22.4 µM (active).

Consider `COC(=O)N1CCC2(CCN(C(=O)Nc3ccc(OC)cc3)CC2)CC1`, for which the AC50 result was “inactive”.

In the case of `CCOc1cc(NC(=S)Nc2cccc(C)c2)c(OCC)cc1NC(=O)CC(C)C`, the concentration at half-maximal activity (AC50) is 11.2 µM (active).

On to `CNC(C)c1cc(OC)ccc1OC` (stereo unspecified), for which the AC50 result was “inactive”.

Take `O=C(CN1C(=O)c2cccc3cccc(c23)C1=O)N1CCCCCC1`: the AC50 was 10 µM (active).

In the case of `Cc1nn2c3c(cnc2c1-c1ccccc1)C(=O)CC(c1ccccc1)C3` (stereo unspecified), the AC50 result was “inactive”.

For `O=C(CN1CCN(CC(=O)Nc2ccccc2Cl)CC1)Nc1ccc2c(c1)OCCO2`, the concentration at half-maximal activity (AC50) was 14.1 µM (active).

For `CC(=O)N(O)CCCCCNC(=O)CCC(=O)N(O)CCCCCNC(=O)CCC(=O)N(O)CCCCCN`, the AC50 result is “inactive”.

For `Oc1ccc2ccccc2c1CN(Cc1c(O)ccc2ccccc12)C1CCCCC1`, the activity, negative = inhibition is -12% [at 11.4 µM].

Turning to `Cc1sc2ccccc2[n+]1CCC(C)S(=O)(=O)[O-]` (stereo unspecified), the AC50 result is “inactive”.

For `CCCCNC(=O)C1CCN(Cc2ccccn2)CC1`, the AC50 entry was “inactive”.

Regarding `Cc1ccc(-c2ccc(/C=N/N3C(=O)C4C5C=CC(C6CC56)C4C3=O)o2)c([N+](=O)[O-])c1` (stereo unspecified), the concentration at half-maximal activity (AC50) is 2.24 µM (active).

As to `O=C(CCc1ccccc1)NCc1cccnc1`, the AC50 was 5.01 µM (active).

For the compound `CCn1c(SCc2nc3ccccc3[nH]2)nnc1-c1ccc(OC)cc1`, the concentration at half-maximal activity (AC50) was 3.16 µM (active).

For `COc1cccc(Nc2ncc(C(=O)O)c3ccccc23)c1`, the AC50 entry was “inactive”.

On to `COc1ccc(-c2cn3c(C)c(C(=O)NCCN4CCOCC4)sc3n2)cc1`, for which the AC50 was 12.6 µM (active).

As to `CO/N=C\c1ccc(C(=O)N2[C@H](c3ccc(C)cc3)[C@@H](C)CC[C@H]2C(=O)OC)cc1`, the AC50 was 3.16 µM (active).

On to `O=C1Cc2c([nH]c3ccc(Br)cc23)-c2ccccc2N1`, for which the half-maximal activity concentration (AC50) is 12.6 µM (active).

Turning to `Cc1ncc2c(c1O)COP(=O)(O)OC2`, the AC50 entry was “inactive”.

On to `CCOc1nc(NC(C)C)nc(NC(C)C)n1`, for which the AC50 result is “inactive”.

For `Cn1cc(-c2nc3cnc(N4CCNCC4)nc3n(Cc3ccc(F)cc3)c2=O)c2ccccc21`, the half-maximal activity concentration (AC50) was 12.6 µM (active).

For `COCc1nnc(NC(=O)CSc2ccc(C)cc2)s1`, the activity, negative = inhibition is -22.6% [at 11.4 µM].

With `COc1ccc(CN2C(=O)CN(C3CCCCCC3)C(=O)C2c2ccc(OC)c(OC)c2)cc1` (stereo unspecified), the AC50 is 1.58 µM (active).

For the compound `O=C(O)Cc1ccc2c(c1)N(S(=O)(=O)c1cccc(C(F)(F)F)c1)CC(C(=O)O)O2` (stereo unspecified), the activity, negative = inhibition is -7.46% [at 2.29 µM].

In the case of `Cc1ncc([N+](=O)[O-])n1CC(=O)NCc1ccccc1`, the AC50 entry is “inactive”.

For `CCc1c(O)c2c(c(O)c1C(C)=O)C(=O)c1c(cc(O)c(C(=O)O)c1C(=O)O)C2=O`, the activity, negative = inhibition is 2.06% [at 11.4 µM].

In the case of `Cc1[nH]n(-c2ccccc2)c(=O)c1CCOC(=O)c1ccc(C(F)(F)F)cc1`, the AC50 was 14.1 µM (active).

Turning to `C[C@@](O)(CNS(=O)(=O)c1ccccc1)c1ccccc1`, the activity, negative = inhibition was -21.9% [at 11.4 µM].

Consider `COCCn1c(=O)c(-c2cccc(C#N)c2)nc2cnc(N3CCOCC3)nc21`, for which the AC50 entry is “inactive”.

Regarding `Cn1nc(C(F)(F)F)c(C(=O)Nc2ccc(F)cc2F)c1Sc1ccc(C(F)(F)F)cc1`, the AC50 was 12.6 µM (active).

On to `CCOc1ccc(C2C(C(=O)O)c3ccccc3C(=O)N2CCN2CCOCC2)cc1` (stereo unspecified), for which the AC50 entry is “inactive”.

On to `CCN(CC)S(=O)(=O)c1cccc2c(N(C)C)cccc12`, for which the AC50 result is “inactive”.

As for `CC[C@]1(O)C[C@H]2CN(CCc3c([nH]c4ccccc34)[C@](C(=O)OC)(c3cc4c(cc3OC)N(C=O)[C@H]3[C@@](O)(C(=O)OC)[C@H](OC(C)=O)[C@@]5(CC)C=CCN6CC[C@]43[C@H]65)C2)C1`, the AC50 is 3.98 µM (active).

Regarding `CCc1c(C)nc(N)n2c(SCC(=O)Nc3ccccc3)nnc12`, the AC50 is 17.8 µM (active).

Consider `CCOC(=O)c1c(C)c(C(=O)N2CCN(C(=O)c3ccco3)CC2)c(C)n1C`, for which the AC50 result was “inactive”.

`CS[C@@H](CC(=O)O)C(=O)O`: the activity, negative = inhibition is -17% [at 11.4 µM].

For the compound `NC1(C(=O)O)C[C@@H](C(=O)O)[C@H](C(=O)O)C1`, the AC50 result is “inactive”.

Consider `CN(C)CCCNC(=O)CCc1nc2ccccc2c(=O)[nH]1`, for which the AC50 result is “inactive”.

For `CCn1c(C)nc2cc(C(=O)NNS(=O)(=O)c3ccccc3F)ccc21`, the AC50 entry is “inactive”.

For `COc1ccc(C(=O)Nc2cc(OC)cc(OC)c2)cc1`, the AC50 is 14.1 µM (active).

Take `C=C(CC1([C@@H](NP(=O)(c2ccccc2)c2ccccc2)[C@H]2C[C@@H]2CCCC)CC1)c1cccc(OC)c1`: the AC50 was 2.51 µM (active).

For `CCCn1nnnc1-c1cccc(Cl)c1`, the AC50 entry is “inactive”.

Take `c1ccc2c3c([nH]c2c1)[C@@H]1[C@H]2CC[C@H]([C@H]4CCCN[C@H]42)N1CC3`: the activity, negative = inhibition was -11.2% [at 25.6 µM].

For the compound `Cc1ccccc1-c1nc(-n2ccnc2)c2ccccc2n1`, the AC50 was 0.398 µM (active).

Consider `O=C(Cc1ccc(Cl)cc1)NNC(=O)Nc1cccc2ccccc12`, for which the activity, negative = inhibition is -12.3% [at 2.29 µM].

As to `CC(C)c1ccc(OCc2ccc(C(=O)N3CCN(c4ccccn4)CC3)cc2)cc1`, the AC50 entry was “inactive”.

Turning to `COc1ccc(S(=O)(=O)NCc2ccc(C(=O)N3CCN(c4ccccn4)CC3)cc2)cc1`, the AC50 was 15.8 µM (active).

Turning to `Cc1cc(Br)ccc1NCc1ccccn1`, the AC50 is 15.8 µM (active).

On to `CN1CCN(C(=O)C(C(=O)c2ccc(F)cc2)n2ccccc2=O)CC1` (stereo unspecified), for which the AC50 result is “inactive”.

Turning to `COc1cc(C(=O)Nc2nc3ccc4nc(C)sc4c3s2)cc(OC)c1OC`, the AC50 result was “inactive”.

With `Cc1cccc(N2CCN(C(=O)CSCc3c(C)noc3C)CC2)c1C`, the half-maximal activity concentration (AC50) was 3.98 µM (active).

As for `CC(C)(CCc1nc2ccccc2[nH]1)C(=O)O`, the activity, negative = inhibition was -1.06% [at 11.4 µM].

Consider `CCCC[C@@H]1C[C@H]1C(NC(=O)c1cccnc1)c1ccc(Cl)cc1` (stereo partly specified), for which the AC50 was 0.0794 µM (active).

Take `Cc1cccc(CNc2cc(-c3ccc(C(=O)N(C)C)cc3)ncn2)c1`: the concentration at half-maximal activity (AC50) was 3.16 µM (active).

On to `COCC(=O)Nc1c(I)c(C(=O)NC[C@@H](O)CO)c(I)c(C(=O)N(C)C[C@@H](O)CO)c1I`, for which the AC50 entry was “inactive”.

`COc1ccc(C(=S)Nc2ccccc2)cc1`: the concentration at half-maximal activity (AC50) was 31.6 µM (active).

In the case of `C/C(CC(=O)Nc1cc(Cl)ccc1Cl)=N\NC(N)=S`, the concentration at half-maximal activity (AC50) is 14.1 µM (active).

On to `CC(=O)N1CCC2(CCN(Cc3ccccc3)CC2)CC1`, for which the AC50 result was “inactive”.

`O=C(O)CN(CCOCCOCCN(CC(=O)O)CC(=O)O)CC(=O)O`: the AC50 entry was “inactive”.

For the compound `CS(=O)(=O)Nc1cccc(-c2nc(NCc3cccs3)c3ccccc3n2)c1`, the AC50 was 3.16 µM (active).

For the compound `O=C(O)[C@@H](S)[C@H](S)C(=O)O`, the activity, negative = inhibition was -14.7% [at 11.4 µM].

Regarding `O=C(NCc1ccccc1)c1ccc(S(=O)(=O)N2CCCc3ccccc32)cc1`, the half-maximal activity concentration (AC50) was 10 µM (active).

With `COC(=O)C1=C(C)C(c2ccc(OC)cc2)NC(=S)N1` (stereo unspecified), the activity, negative = inhibition is -11.5% [at 2.29 µM].

`CC(C)[C@H](Sc1nc(N)nc2nc[nH]c12)C(=O)O`: the activity, negative = inhibition was -2.83% [at 11.4 µM].

Regarding `Cc1cccc(CNc2ncnc3ccc(-c4cccc(C#N)c4)cc23)c1`, the AC50 entry was “inactive”.

Consider `C=CCc1cccc(C2Nc3ccccc3C(=O)N2O)c1O` (stereo unspecified), for which the concentration at half-maximal activity (AC50) was 20 µM (active).

On to `O=C(CC(=O)c1ccncc1)c1ccccc1`, for which the AC50 is 3.16 µM (active).

Turning to `CC(C)(C)NC(=O)C(=O)NNC(=O)c1ccccc1`, the AC50 result was “inactive”.

On to `COC(=O)c1ccc(N2CCN(CC(=O)c3ccc(-c4ccccc4)cc3)CC2)c([N+](=O)[O-])c1`, for which the activity, negative = inhibition is 15.7% [at 2.29 µM].

`c1ccc(-c2nc(N3CCCCCC3)nc(-n3ccnc3)n2)cc1`: the AC50 was 0.708 µM (active).

`COc1cc(=O)n(C)c2c(OC[C@@H](O)C(C)(C)O)cccc12`: the AC50 result is “inactive”.

Take `COc1ccc(C(=O)Nc2ccc(S(=O)(=O)N3CCOCC3)cc2)cc1OC`: the AC50 entry is “inactive”.

`CCOc1ccc2ccccc2c1C(=O)N[C@@H]1C(=O)N2[C@@H]1SC(C)(C)[C@@H]2C(=O)O`: the activity, negative = inhibition is -1.29% [at 25.6 µM].

In the case of `CO[C@@H]1COC(=O)C/C=C\[C@@H](C)[C@H](OC)COC(=O)[C@@H](C)COC(=O)C/C=C\[C@H]1C`, the activity, negative = inhibition is -12.1% [at 11.4 µM].

Consider `CS(=O)(=O)Nc1cccc(-c2cncnc2NCc2cccs2)c1`, for which the concentration at half-maximal activity (AC50) was 0.398 µM (active).

In the case of `Cc1ccc(NC(=O)c2cc([N+](=O)[O-])ccc2NCc2cccnc2)cc1Cl`, the half-maximal activity concentration (AC50) is 3.98 µM (active).

For the compound `C[N+]1(C)CCC(OC(=O)C(c2ccccc2)c2ccccc2)CC1`, the AC50 entry is “inactive”.

For the compound `O=C(NCc1cccc(C(F)(F)F)c1)c1cc(Cl)cc(Cl)c1`, the half-maximal activity concentration (AC50) is 14.1 µM (active).

On to `CN(C)CCN(Cc1cccs1)c1ccccn1`, for which the AC50 entry was “inactive”.

Regarding `CC(C)Oc1ccc(CSC(=N)N)cc1`, the AC50 result was “inactive”.
